Sampled rows, rich in hits. Any-hit rate of the full collection: about 21%.
Shiga toxin inh = blocks Shiga toxin action in Vero cells | AID 2315 | hit rate 9.2% among 290,000 | inhibition, % at 38.7 µM | Vero cells, Shiga toxin protein synthesis inhibition reporter; in the data active = inhibition mostly above about 28%, no sharp cut-off; inactive = mostly below about 43%
Cycloheximide cs = counter-screen hit for Shiga toxin inhibitors, cycloheximide | AID 2314 | hit rate 12% among 300,000 | max response, % | cell reporter, cycloheximide protein synthesis inhibition counterscreen; in the data active = max response mostly above about 13%, no sharp cut-off; inactive = mostly below about 14%; note: read at 38.3 µM for the half of the compounds with a filed dose
Sm TGR block = inhibitors of Schistosoma mansoni thioredoxin glutathione reductase; hit rate 3% among 360,000; purified TGR, DTNB reduction, TNB absorbance 405 nm; AID 485364; Potency, µM (highest dose often 114 µM), actives largely listed as inhibitors; note: nearly all actives have a fitted effect of over 60% in size
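First, TGR (20 nM dispensed) and NADPH were mixed with compound. Second, a 15 min room-temperature incubation followed. Third, further NADPH and then DTNB were added to start the reaction. Finally, TNB absorbance was monitored kinetically.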
Pf growth 96h = P. falciparum growth inhibition at 96 hours; P. falciparum luciferase reporter growth, 96 h; Potency, µM (highest dose often 28.7 µM), hits mostly inhibitors; hit rate 6.9% among 320,000
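Two parasite generations (96 h, 37 C, 5% CO2) of compound exposure in infected erythrocytes (0.05% parasitemia, 2% hematocrit). Luciferase-reporter P. falciparum; decreased luminescence indicates inhibited growth, aimed at apicoplast-acting delayed death.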
Pf growth 48h = P. falciparum growth inhibition at 48 hours (one generation); P. falciparum luciferase growth in erythrocytes, 48 h; Potency, µM (highest dose often 28.7 µM), most hits filed as inhibitors; hit rate 5.9% among 310,000
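Read-out is firefly luciferase luminescence from an integrated reporter in P. falciparum, so falling signal marks reduced parasite growth. Infected erythrocytes were at 2% hematocrit and 0.1% parasitemia (final) in Albumax-supplemented RPMI 1640.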
NS1 function inh = blocks influenza NS1 protein function. Potency, µM (top dose mostly 46.1 µM). hit rate 0.4% among 270,000; calls by dose curve; note: actives are rising curves; nearly all actives have a fitted effect of over 50% in size
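Recovery from NS1-induced slow growth read by OD600 in budding yeast switched to galactose assay medium (pH 6.0, -URA) at 1:100 dilution. Compound 23 nl per well; the matching strain lacking NS1 serves as control.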
Of the large screens only hits and unclear results are named; the others gave an inactive call. Unless noted, calls come from the whole dose curve; as a rule, active = well fitted curve in the direction sought with a large enough effect; inconclusive = small, poorly fitted or top-dose-only effect, or another doubt; inactive = no such curve, though single readings can be large; an effect the other way counts as inactive or inconclusive.

Cc1ccc(NC(=O)c2ccc(OC(=O)COc3ccc(Cl)c(C)c3)cc2)cc1	Shiga toxin inh 96, Cycloheximide cs 49
C#CCNC(=O)C1=C[C@H](C(C)(C)C)C[C@H](OCc2ccc(CO)cc2)O1	Sm TGR block inconclusive, Pf growth 96h inconclusive, Pf growth 48h inconclusive
Cc1ccc(CNC(=O)c2ccc(CNS(=O)(=O)c3ccc4c(c3)C(C)(C)C(=O)N4C)cc2)o1	Sm TGR block 50µM, Pf growth 48h inconclusive
COc1cc(OC)c2ccc(=O)oc2c1C(CCN1CCCC1)c1ccc(N(C)C)cc1 (stereo unspecified)	Pf growth 96h inconclusive, Pf growth 48h inconclusive
NC(=O)c1cc(S(=O)(=O)NCc2cccs2)cs1	Pf growth 96h 8.28µM
Cc1cc(C(=O)COc2ccccc2C(N)=O)c(C)n1C1CC1	Cycloheximide cs 40
CCCCCCCCOC(=O)CCn1[nH]c(=O)c2ccccc2c1=O	Pf growth 96h 10µM, Pf growth 48h inconclusive
O=C(Nc1ccc(F)cc1)c1cc(Cl)sc1Cl	Shiga toxin inh 77.4, Cycloheximide cs 29.2 (no result: NS1 function inh)
COc1c(C)cc(C(=O)C2CCCN(Cc3cnc(N4CCOCC4)s3)C2)cc1C (stereo unspecified)	Pf growth 48h inconclusive
Cc1cc(F)ccc1NC(=O)CCSc1nc(-c2ccco2)cc(C(F)(F)F)n1	none (no result: Shiga toxin inh, Cycloheximide cs, Pf growth 96h, Pf growth 48h, NS1 function inh)
Cc1cccc(C(=O)N2CCCC(c3nc(-c4ccc(C)o4)no3)C2)c1 (stereo unspecified)	Shiga toxin inh 113, Cycloheximide cs 42
CN(C(=O)C1CCCO1)c1nnc(-c2ccccn2)s1 (stereo unspecified)	Shiga toxin inh 47.1, Cycloheximide cs 49.9
O=C(NC1CCS(=O)(=O)C1)/C(=C\c1ccc(F)cc1)NC(=O)c1ccccc1 (stereo unspecified)	Pf growth 96h inconclusive (no result: NS1 function inh)
O=C(CNC(=O)N1CC(=O)Nc2ccccc21)NCc1ccccc1	none
O=C(Nc1ccc(Br)c(C(F)(F)F)c1)c1ccccc1	Cycloheximide cs 45.8
N[C@@H](Cc1ccc(O)cc1)c1nnc([C@H](CC(=O)O)NC(=O)C2CCNCC2)o1	none
CCOC(=O)c1c(NC(=S)Nc2ccc(Cl)cc2)sc2c1CCN(C)C2	Pf growth 96h inconclusive, Pf growth 48h inconclusive
CCN(CC)c1ccc(NC(=O)Nc2ccccc2C(F)(F)F)cc1	Shiga toxin inh 42.0, Pf growth 48h inconclusive
COc1cc(-c2nnc(SCC(=O)N(Cc3ccccc3)C(C)(C)C)o2)cc(OC)c1OC	Pf growth 96h 3.7µM, Pf growth 48h 10.4µM
CCCCC1CCC(C(=O)N2CC(=O)Nc3ccc(Cl)cc3C2c2ccc(F)cc2)CC1 (stereo unspecified)	none (no result: Shiga toxin inh, Cycloheximide cs, Pf growth 96h, Pf growth 48h, NS1 function inh)
COC(=O)c1nn(-c2ccc3c(c2)CCN3C(C)=O)cc1O	Pf growth 48h 1.3µM
Cc1n[nH]c(=S)n1/N=C/c1ccc(OCc2ccc(Cl)cc2Cl)cc1	Shiga toxin inh 78.7, Cycloheximide cs 39.2, Pf growth 96h inconclusive
COC(=O)c1ccc(NN=Nc2ccc(C)cc2)cc1	Shiga toxin inh 47, Cycloheximide cs 59, Sm TGR block inconclusive
CC(C)C[C@@H](CO)N1CCN(CC(C)C)CCC1=O	none
CCN(Cc1ccccc1)c1ccc(/C=N/NC(=O)c2cccc(S(=O)(=O)N3CCOCC3)c2)cc1	Pf growth 96h inconclusive, Pf growth 48h inconclusive
Cc1csc2nc(O)c(C(=O)NC3CCCCCC3)c(=O)n12	Pf growth 96h inconclusive, Pf growth 48h 12µM (no result: Shiga toxin inh, Cycloheximide cs, NS1 function inh)
COc1ccc(/C=C2/SC(=S)N(CCCC(=O)Nc3cccc(O)c3)C2=O)cc1	Shiga toxin inh 45, Cycloheximide cs 35, Pf growth 96h inconclusive, Pf growth 48h 15µM
Cc1cc(N/N=C/c2ccco2)c2ccccc2n1	none (no result: Sm TGR block)
COc1ccc(Nc2cc(C)nc3nc(C)nn23)cc1Cl	NS1 function inh inconclusive (no result: Pf growth 48h)
COc1ccc(CCNC(=O)c2cc3c(=O)n4cccc(C)c4nc3n(Cc3ccncc3)c2=N)cc1	none (no result: Pf growth 96h)
O=C(/C=C/NNC(=O)c1ccccc1)c1ccccc1	Cycloheximide cs 27 (no result: Pf growth 48h)
O=C1CC(Sc2nnc(-c3ccccc3)o2)C(=O)N1c1ccccc1 (stereo unspecified)	Shiga toxin inh 49, Cycloheximide cs 22, Sm TGR block 3.5µM (no result: Pf growth 96h)
CC1(C)C2CCC1(C)C(NCC(O)COc1ccc(C#N)cc1)C2 (stereo unspecified)	Pf growth 96h 4.1µM (no result: Pf growth 48h)

Screening results: PubChem BioAssay, National Center for Advancing Translational Sciences (NCATS)
